Only some compounds are listed: those with a hit (about 18% of all), similar ones and a draw of the others.
TDP1 cell CPT: DT40-hTDP1 cell growth loss with CPT | chicken DT40 Tdp1-/-;hTDP1 cells + 20 nM CPT, ATP luminescence, 48 h | Potency, µM (titrated, usually from 46.2 µM), hits mostly inhibitors | 12% of 420,000 active; also: nearly all actives have a fitted effect of over 55% in size
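Chicken DT40 Tdp1-/- cells stably complemented with human TDP1 were seeded at 400 cells/well in medium containing 20 nM camptothecin, exposed to pin-transferred compounds, and grown at 37 °C for at least 48 hr. Viability was read as ATP luminescence.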
TDP1 inh: blocks human tyrosyl-DNA phosphodiesterase 1; Potency, µM (series often up to 130 µM), usual class: inhibitors; AID 485290; 0.28% of 350,000 active; recombinant TDP1, AlphaScreen DNA substrate cleavage; Q9NUW8; also: nearly all actives have a fitted effect of over 40% in size
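Recombinant human Tdp1 (E. coli-expressed, 1 nM final) preincubated with compounds 15 min at room temperature, then 5'-biotin/3'-phosphotyrosine-FITC DNA substrate (15 nM final) added for 5 min. AlphaScreen beads (10 ug/ml final) added 10 min; cleavage lowers signal.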
Six1-Eya2 blk: inhibitors of human Six1/Eya2 interaction. AlphaScreen GST-Six1/His-Eya2 binding, biochemical; hits give low values. activity change, % (concentration not given with the values). 0.56% of 360,000 active. AID 651725; in the data active = activity change below about -65%; inconclusive = mostly about -30% to -63%
Target sequence (O00167 whole entry, looked up): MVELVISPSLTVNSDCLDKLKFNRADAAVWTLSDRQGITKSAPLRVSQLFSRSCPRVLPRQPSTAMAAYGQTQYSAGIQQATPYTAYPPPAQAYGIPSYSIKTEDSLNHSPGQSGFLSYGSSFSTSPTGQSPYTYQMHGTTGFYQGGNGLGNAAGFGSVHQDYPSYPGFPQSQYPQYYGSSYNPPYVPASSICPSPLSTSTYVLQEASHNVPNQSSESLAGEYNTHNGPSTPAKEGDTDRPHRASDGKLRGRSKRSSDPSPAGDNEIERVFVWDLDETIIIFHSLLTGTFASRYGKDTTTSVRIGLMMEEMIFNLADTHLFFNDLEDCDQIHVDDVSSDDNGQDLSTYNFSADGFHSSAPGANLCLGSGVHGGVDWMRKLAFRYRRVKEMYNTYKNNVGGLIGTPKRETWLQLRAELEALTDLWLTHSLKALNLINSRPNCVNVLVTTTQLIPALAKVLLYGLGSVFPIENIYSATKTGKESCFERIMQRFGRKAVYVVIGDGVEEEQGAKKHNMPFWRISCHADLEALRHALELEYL
Target sequence (Q15475 whole entry, looked up): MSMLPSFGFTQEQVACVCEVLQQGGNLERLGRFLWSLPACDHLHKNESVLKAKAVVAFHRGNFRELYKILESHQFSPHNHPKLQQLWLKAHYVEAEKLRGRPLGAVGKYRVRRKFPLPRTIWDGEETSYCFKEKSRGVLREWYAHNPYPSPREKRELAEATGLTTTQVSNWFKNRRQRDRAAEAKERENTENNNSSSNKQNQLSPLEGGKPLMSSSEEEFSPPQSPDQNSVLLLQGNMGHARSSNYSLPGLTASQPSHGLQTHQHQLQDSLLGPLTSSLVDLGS
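Homogeneous AlphaScreen proximity assay pairing GST-Six1 with His-tagged Eya2 (added as 5X mix: 250 nM and 500 nM) in 50 mM Tris pH 8.0, 300 mM NaCl, 1 mM TCEP. Glutathione donor and nickel acceptor beads; 1 h, 37 °C, dark.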
IL-1B inflam inh: inhibitors of inflammasome signaling (IL-1 beta secretion); THP-1 LPS/ATP IL-1B secretion, AlphaLISA, 16 h; hits give low values; activity change, % at 57.5 µM; 4.7% of 360,000 active; AID 743279; in the data active = activity change below about -50%; inconclusive = mostly about -30% to -49%
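THP-1 cells pretreated 1 hr with compounds (up to 57.5 uM final), then stimulated with LPS (250 ng/mL final) plus ATP (1.25 mM final); secreted IL-1B measured by AlphaLISA after 16 hr, decreased signal indicating inhibition.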
CtBP-E1A blk: blocks the CtBP interaction with E1A | activity change, % (concentration not given with the values) | AID 651724 | 0.49% of 340,000 active | AlphaScreen GST-E1A/His-CtBP binding, 1536-well; hits give low values; in the data active = activity change below about -65%; inconclusive = mostly about -30% to -63%
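In 5 uL wells, 23 nL compound meets equimolar GST-E1A and His-CtBP (5X stock 125 nM each) for 2 h, 37 °C. Beads (5X, 50 ug/mL) then 1 h, 37 °C, dark.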
DT40 TDP1 no CPT: qHTS for Inhibitors of human tyrosyl-DNA phosphodiesterase 1 (TDP1): qHTS in cells in absence of CPT; 15% of 420,000 active; DT40 Tdp1-/- hTDP1 cells, no CPT, ATP luminescence, 48 h; Potency, µM (titrated, usually from 46.2 µM), actives largely listed as inhibitors; AID 686978, 2013; also: nearly all actives have a fitted effect of over 55% in size
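DT40 Tdp1-/-;hTDP1 cells, no CPT (DMSO vehicle only), 400 cells/well; compounds pin-transferred; ≥48 hr, 37 °C; CellTiter-Glo 30 min RT dark, luminescence read.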
A number is an active result; – = inactive; ? = inconclusive; · = no result given; [ ] = remark or other dose. Unless noted, calls follow the shape of the dose curve; as a rule, active = well fitted curve in the direction sought with a large enough effect; inconclusive = small, poorly fitted or top-dose-only effect, or another doubt; inactive = no such curve, though single readings can be large; an effect the other way counts as inactive or inconclusive.

SMILES	TDP1 cell CPT	TDP1 inh	Six1-Eya2 blk	IL-1B inflam inh	CtBP-E1A blk	DT40 TDP1 no CPT
Clc1ccc(Nc2nc(N3CCOCC3)nc(N3CCOCC3)n2)cc1Cl	?	–	–	–	–	9.2µM
CC(C)C(C(=O)NCC1CCCO1)N(Cc1ccco1)C(=O)CNS(=O)(=O)c1ccccc1 (stereo not drawn)	–	–	–	–	–	–
O=C(NCCCN1CCN(c2ccccc2)CC1)C1CCCN(c2ncnc3c2nc2n3CCCCC2)C1 (stereo not drawn)	23µM	–	–	–	–	?
Cc1cc(C)nc(/N=C(\N)Nc2ccc(-c3ccccc3)cc2)n1	7.3µM	–	–	·	–	9.2µM
CCC(C)NC(=O)c1c(C)oc2ncn(CC(C)C)c(=O)c12 (stereo not drawn)	–	–	·	·	·	?
Cc1ccc(Nc2nc(-c3sc(N)nc3C)cs2)cc1	–	–	–	–	·	?
C#CCOCCOCCOCCNc1nc(OC)nc(N2CCN(C(=O)[C@H](CCCCN)n3cc(C(N)CO)nn3)CC2)n1 (stereo partly drawn)	·	–	·	·	·	·
O=C(Nc1cccc(Cl)c1)NC1CC2CCC(C1)N2Cc1cccs1 (stereo not drawn)	21µM	–	–	–	·	26µM
Cc1ccc(NC(=O)C2=C(O)c3sccc3N(C)S2(=O)=O)cc1	?	–	–	–	–	20.6µM
O=C(CSc1ccccn1)N1CCN(C(=O)CSc2ccccn2)CC1	–	–	–	–	–	–
Cc1ccc(S(=O)(=O)CCSc2n[nH]c(=O)n2-c2ccc3c(c2)OCCO3)cc1	?	·	–	?	–	20.6µM
COc1ccc(NC(=O)CN(c2cc(C)cc(C)c2)S(=O)(=O)c2c(C)noc2C)cc1OC	?	–	–	–	–	?
CCNC(=S)N1CCN(Cc2ccccc2)CC1	–	–	–	–	–	–
Cc1ccccc1OCC(=O)NNC(=S)NC(=O)c1ccccc1[N+](=O)[O-]	–	–	–	–	–	?
CCOC(=O)c1cc(-c2ccccc2)sc1NC(=O)c1ccc(OC)c(OC)c1	13µM	·	–	–	–	?
Cc1cc(OCC(=O)NC(C)(C)C)ccc1Cl	–	–	–	–	–	–
CCOC(=O)c1cc(OC)c2cccc(CN3CCC(C)(C(=O)NCCOC)C3)c2c1 (stereo not drawn)	?	·	–	–	–	?
O=C(O)C1CSC(c2coc3ccccc3c2=O)N1 (stereo not drawn)	26µM	–	–	–	–	?
FC(F)(F)c1cccc(-c2cc3nc(NC4CCCCC4)ccn3n2)c1	21µM	·	–	–	–	?
O=C(NCCOc1ccc(F)cc1)C1CCC(=O)N(CCCN2CCOCC2)C1 (stereo not drawn)	–	–	–	–	–	–
CC(=O)Nc1cc(C(=O)N2CCSCC2)cc2ncn(CCc3ccccn3)c12	–[9.04 µM]	·	·	·	·	–
COc1cc2cc(CN(Cc3cccs3)C(=S)Nc3cccc(C)c3)c(=O)[nH]c2cc1OC	·	–	·	·	·	·
CN(C)N=C1c2cc(S(=O)(=O)N(C)C)ccc2-c2ccc(S(=O)(=O)N(C)C)cc21	4.61µM	–	–	–	–	2.91µM
COc1ccc(C(C(N)=O)c2ncc(C(F)(F)F)cc2Cl)cc1 (stereo not drawn)	–	–	–	–	·	?
COc1ccccc1CN1CCN(Cc2nc(-c3ccc(C)cc3)oc2C)CC1	20.6µM	·	–	–	–	?
SMILES	TDP1 cell CPT	TDP1 inh	Six1-Eya2 blk	IL-1B inflam inh	CtBP-E1A blk	DT40 TDP1 no CPT
CSCC[C@H](NC(=O)[C@H](Cc1c[nH]c2ccccc12)NC(=O)CNC(=O)[C@H](Cc1ccc(O)cc1)NC(=O)[C@H](C)NC(=O)[C@H](CCC(=O)O)NC(=O)[C@H](CCC(=O)O)NC(=O)[C@H](CCC(=O)O)NC(=O)[C@H](CCC(=O)O)NC(=O)[C@H](CCC(=O)O)NC(=O)[C@H](CC(C)C)NC(=O)[C@H](Cc1c[nH]c2ccccc12)NC(=O)[C@@H]1CCCN1C(=O)CNC(=O)[C@@H]1CCC(=O)N1)C(=O)N[C@@H](CC(=O)O)C(=O)N[C@@H](Cc1ccccc1)C(=O)NCC(=O)O	·	–	·	·	·	·
Cc1cc(C)c(NC(=O)c2nc3ccccc3nc2N2CCCCC2)c(C)c1	?	–	·	·	·	25.9µM
O=c1[nH]c2ccccc2c2nc(-c3cccc(S(=O)(=O)N4CCCC4)c3)nn12	?	·	-85.5	–	-81.2	16.4µM
CCc1c(C)c2ccc(O)c(CN3CCN(c4ccccc4)CC3)c2oc1=O	14.6µM	–	·	·	·	20.6µM
COC(=O)[C@@]1(C)[C@H]2C(=O)N(Cc3ccccc3)C(=O)[C@H]2[C@H]2CN=C(SC)N21	?	–	–	–	–	–
CCOc1ccccc1C(=O)Nc1nnc(CC)s1	16µM	–	–	–	–	21µM
CCCCCCCCCCCCCCCC[n+]1ccc(/C=C/c2c(C)[nH]c3ccccc23)cc1	1µM	·	·	·	·	0.398µM
